# According to PubChem BioAssay:
# Assay: caspase-8 TRAIL sensitization, hit retest, confirmation, cell-based, NB7+caspase-8, with/without TRAIL, luminescence panel (AID 651596)
# Conditions: NB7 neuroblastoma + caspase-8, without TRAIL, luminescence viability, without TRAIL, mean of runs, at 10 µM
row,Compound,activity
1,O=C(CC(O)(C(F)(F)F)C(F)(F)F)Nc1ccc(Cl)c(Cl)c1,63.1%
2,Cc1cccc(NC(=O)c2nc(S(=O)(=O)Cc3ccccc3)ncc2Cl)c1,98.5%
3,COc1ccc(C(CCN(Cc2ccc(OC)c(OC)c2)C(=O)CCl)c2ccccc2)cc1 (stereo unspecified),99.7%
4,Cc1ccc(CS(=O)(=O)c2ncc(Cl)c(C(=O)Nc3nnc(C)s3)n2)cc1,97.2%
5,CCOC(=O)/C(=C\c1ccc([N+](=O)[O-])cc1)C(=O)c1cc(C(C)=O)c(Nc2ccccc2)s1,95.6%
6,COc1cc(NC(=O)c2[nH]cnc2C(N)=O)cc(C(=O)Nc2cccc(C(F)(F)F)c2)c1,53.4%
